Screening data (PubChem BioAssay)
GDH-TPI inh: GDH-TPI coupling enzyme inhibitors, primary screen, artefact control for M. tuberculosis FBA inhibitor project, biochemical, absorbance, full deck; GDH-TPI coupled enzyme counterscreen, NADH absorbance; inhibition, % at 4.8 µM; 360,000 tested, 1.2% active; AID 588335, 2011
Mtb bLac sens: beta-lactam sensitization of Mtb H37Rv, H37Rv. M. tuberculosis H37Rv growth with meropenem, percent inhibition. inhibition, % at 25 µM. 330,000 tested, 0.27% active. AID 434955, 2010; call rule not given here;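 further: growth measured after seven days incubation then overnight dye step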
FBA Mtb inh: Mtb FBA enzyme inhibitors, primary screen, biochemical, fluorescence, strain H37Rv | 360,000 tested, 2.3% active | inhibition, % at 1 µM | purified M. tuberculosis FBA, fluorescence read-out | Fructose-bisphosphate aldolase (Mycobacterium tuberculosis (strain ATCC 25618 / H37Rv)), …; in the data active means inhibition above about 27%
CCHF vOTU inh: CCHFV vOTU protease inhibitors, primary screen, biochemical, Pep-AMC substrate, fluorescence; Crimean-Congo hemorrhagic fever virus L polyprotein viral ovarian tumor (vOTU) protease …; inhibition, % at 11.5 µM; 370,000 tested, 0.55% active; AID 651958, 2012
RecA splice inh: Mtb RecA intein splicing inhibitors, primary screen, biochemical, fluorescence, HTS; cell-free RecA intein splicing; inhibition, % (no concentration beside the values); 290,000 tested, 0.75% active; AID 2221, 2009; in the data active means inhibition above about 30%
Target sequence (P9WHJ3 whole entry, looked up, canonical isoform): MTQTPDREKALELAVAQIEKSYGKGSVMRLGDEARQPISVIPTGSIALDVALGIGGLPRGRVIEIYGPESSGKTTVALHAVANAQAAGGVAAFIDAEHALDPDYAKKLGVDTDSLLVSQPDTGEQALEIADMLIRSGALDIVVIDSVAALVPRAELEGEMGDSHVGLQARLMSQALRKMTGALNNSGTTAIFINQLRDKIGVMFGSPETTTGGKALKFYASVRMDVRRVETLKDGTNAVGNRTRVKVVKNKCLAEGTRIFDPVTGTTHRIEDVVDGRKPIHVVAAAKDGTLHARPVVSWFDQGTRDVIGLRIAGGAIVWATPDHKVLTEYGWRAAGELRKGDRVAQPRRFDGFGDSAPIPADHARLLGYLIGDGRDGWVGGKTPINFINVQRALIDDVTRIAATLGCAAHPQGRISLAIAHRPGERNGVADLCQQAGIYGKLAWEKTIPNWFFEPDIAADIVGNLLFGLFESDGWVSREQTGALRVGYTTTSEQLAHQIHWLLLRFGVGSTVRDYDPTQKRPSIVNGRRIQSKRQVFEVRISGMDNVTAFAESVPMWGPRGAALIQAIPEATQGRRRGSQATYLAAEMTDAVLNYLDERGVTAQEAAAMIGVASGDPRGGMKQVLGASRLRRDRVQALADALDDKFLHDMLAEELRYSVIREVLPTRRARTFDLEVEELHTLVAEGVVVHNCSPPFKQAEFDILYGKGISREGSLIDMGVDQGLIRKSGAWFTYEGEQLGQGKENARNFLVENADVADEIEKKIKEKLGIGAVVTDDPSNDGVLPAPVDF
Numbers stand for hits; - = inactive; . = not tested or not shown; + = active, no number. A selection: hits, their analogues and other compounds. The true share with any hit is near 4.2%. Unless noted, no stated cut-off is given here; in the data, active means inhibition above about 30%; inactive means the rest.

SMILES | GDH-TPI inh | Mtb bLac sens | FBA Mtb inh | CCHF vOTU inh | RecA splice inh
O=C1C=C(c2ccc3[nH]ccc3c2)CCC1 | 35 | - | - | - | -
CC(C)CCOc1ccc(/C=N/N2C(=O)CSC2=S)cc1 | - | - | - | - | -
Cc1nnc(Nc2ccc(S(N)(=O)=O)cc2)c2ccccc12 | 34.3 | - | - | - | .
Cc1c(C)c2c(OCC(=O)NCc3ccccn3)cc3c(c2oc1=O)CCC(C)(C)O3 | - | - | + | - | -
COCCCN1C(=O)[C@H](CC(=O)N2CCC(c3ccccc3)CC2)[C@]2(C(=O)OC)CCCCC=C12 | . | . | . | - | .
C=CCN(CC#Cc1ccc(C)cc1)Cc1ccc(OC)cc1OC | . | . | . | - | .
CN(C)CCCNc1c2ccccc2nc2ccccc12 | - | - | 177 | - | -
CCn1c(Cc2cccs2)nnc1SCC(=O)Nc1ccc(OCc2ccccc2)cc1 | . | . | . | - | .
Cc1ccc2nc3c(cc(C(=O)NCc4ccccc4)c(=N)n3CCCn3ccnc3)c(=O)n2c1 | - | . | 131 | - | .
OC(c1ccccc1)(c1ccccc1)C1CCN(CCCOc2ccc(-c3cccnc3)cc2)CC1 | . | . | . | - | .
Cc1cc(OCc2nn[nH]n2)c2c3c(c(=O)oc2c1)CCC3 | - | - | + | - | -
CC(=O)c1ccc(-c2ccc(C(=O)NCC3CCCO3)o2)cc1 (configuration not stated) | - | - | + | - | -
COc1ccc(CNc2oc(-c3cccc4ccccc34)nc2P(=O)(OC)OC)cc1 | - | - | + | - | -
Cc1cc(=O)oc2cc(OC(C(=O)O)c3ccccc3)ccc12 (configuration not stated) | - | - | - | - | -
O=C(O)c1cccc(CN2C(=O)S/C(=C/c3cccc([N+](=O)[O-])c3)C2=O)c1 | 44.3 | - | - | - | -
COc1ccccc1-c1cc2nc(C)cc(C)n2n1 | - | - | - | - | -
CCN1C(=O)[C@H]2[C@@H](c3ccc(-c4ccc(C(C)=O)cc4)c(OC)c3)N3CCCC[C@@]3(C(=O)OC)[C@H]2C1=O | - | - | - | - | .
O=c1oc2ccccc2c2c1SC(C(F)(F)F)C2 (configuration not stated) | - | - | + | - | -
CCCCn1nc(C(=O)Oc2ccc3c(C)cc(=O)oc3c2)c2ccccc2c1=O | - | - | + | - | -
O=C(OCc1cn(Cc2cccc(F)c2F)nn1)N1CCCC1 | . | . | . | - | .
COC[C@@H]1CCCN1c1cccc2c1S(=O)(=O)N1CC[C@@H](C1)O2 | . | . | . | - | .
O=C(c1ccco1)[C@@H]1[C@@H]2C(=O)N(c3ccccc3)C(=O)[C@@H]2C2c3ccccc3C=CN21 (some centres not stated) | - | - | - | 96 | -
CC(C)Cc1nc2oc3c(Cl)ncnc3c2c2c1CCCC2 | - | - | - | - | .
COc1ccc(CN2C(=O)C(Cc3ccccc3)Nc3ncnc(N4CCc5ccccc5C4)c32)cc1 (configuration not stated) | . | - | . | . | 35
CCOC(=O)c1sc(=S)n(C)c1NC(=O)c1ccc(OC)cc1 | 37 | - | - | - | -
SMILES | GDH-TPI inh | Mtb bLac sens | FBA Mtb inh | CCHF vOTU inh | RecA splice inh
COCCCNC(=O)C[C@H]1C[C@H](C(=O)N2CCOCC2)[C@@]2(CCC3CCCC3)c3[nH]c4cc(-c5ccco5)ccc4c3CCN2C1=O | - | . | - | - | .
O=C(O)CCCN1C(=O)/C(=C/c2ccncc2)SC1=S | 38 | - | - | - | -
CC(C)c1ccccc1-n1c(SCC(=O)c2ccc3c(c2)NC(=O)CO3)nc2ccccc2c1=O | - | - | 122 | - | .
COc1cc(C=O)ccc1O | 58 | . | - | - | .
COCC(C)NC(=O)c1cc2c(ccc3ccccc32)oc1=O (configuration not stated) | - | - | + | - | -
COc1cc(OCc2ccccc2)c(C(=O)/C=C/c2ccc3c(c2)OCO3)c(OC)c1OC | 50 | - | - | - | -
Cc1ccc(NC2=C(Cl)C(=O)OC2OC(=O)c2ccco2)cc1C (configuration not stated) | - | - | - | - | 54
C[C@@H]1CN(C(=O)OC(C)(C)C)CCN1c1ccc(N2CCS(=O)(=O)CC2)c(C#N)c1 | . | . | . | - | .
COc1cc(C(C)=O)ccc1OC(=O)c1cc2cccc(OC)c2oc1=O | 56.8 | - | - | - | -
COc1ccc2ccc3c(c2c1)N=CC1(O3)N(C)c2ccccc2C1(C)C (configuration not stated) | - | - | - | . | 75.6
COCCCNC(=O)C[C@H]1C[C@@]2(C(=O)OC)C(=C[C@H](COCc3ccccc3)O[C@@H]2C)N(Cc2cccc3ccccc23)C1=O | . | . | . | - | .
COC(=O)C1CN(CCc2ccccc2)CCS(=O)(=O)N1Cc1ccc(OC)cc1 (configuration not stated) | . | . | . | - | .
CCCc1cc(=O)oc2cc(C)cc(OCc3nn[nH]n3)c12 | - | - | 128.3 | - | -
Cc1cc(C)nc(NS(=O)(=O)c2ccc(N/C=C3\CCCC3=O)cc2)n1 | 36.8 | - | - | - | -
CCOC(=O)CCc1c(C)c2ccc(OCC)c(C)c2oc1=O | . | - | . | - | -
COCCNC(=S)N(C)[C@H]1C[C@H]2c3[nH]c4c(-c5ccc6c(c5)OCO6)cccc4c3CCN2C[C@H]1[C@H](C)O | . | . | . | - | .
CCCN(CC(=O)Nc1ccccc1C)C(=O)c1ccc(N2CCCC2)c([N+](=O)[O-])c1 | - | - | - | - | -
Nc1nc(N)c(N=O)c(OCC2CCCCC2)n1 | 34.3 | - | - | - | -
CCn1c(SCC(=O)NC2CCCCC2)nnc1-c1cccs1 | - | - | - | - | -
COc1ccc2c(c1)CCCN2C(=O)C1CCCN(S(=O)(=O)c2c(C(C)C)cc(C(C)C)cc2C(C)C)C1 (configuration not stated) | . | . | . | - | .
COC(=O)c1cc(-c2ccccc2OC)c(=O)n2c1CCC2 | . | . | . | - | .
Cc1sc2ncnc(N3CCC(C(=O)Nc4nnc(SCc5ccccc5F)s4)CC3)c2c1C | - | - | 138 | - | -
C=C(C)Cn1c2ccc(NC(=O)CCc3cccnc3)cc2c(=O)n1C | - | . | + | - | .
CCN(CC)CCCNC(=O)c1cc2c(=O)n(C)c3ccccc3c2n1C | - | - | - | - | -
OC(c1ccccc1)(c1ccccc1)C1CCN(CCCOc2ccncc2)CC1 | . | . | . | - | .
SMILES | GDH-TPI inh | Mtb bLac sens | FBA Mtb inh | CCHF vOTU inh | RecA splice inh
Clc1cccc(-c2ccnc3nc(-n4cccc4)nn23)c1 | - | - | - | - | -
COc1cc(C=C2NC(=O)NC2=O)ccc1O | 35 | . | - | - | .
CCC(NC(=O)c1ccc2c(ccn2Cc2cccc(-c3ccccc3C(=O)O)c2)c1)c1ccccc1 (configuration not stated) | . | . | . | - | .
COC(=O)C1=C(C)N(Cc2ccc(Cl)cc2)C(=S)NC1c1ccc(Br)cc1 (configuration not stated) | . | . | . | - | .
CNc1oc(/C=C/c2cccc(OC)c2)nc1C#N | - | - | + | . | -
CCCn1c(-c2ccc[nH]c2=O)nc2ccccc21 | - | - | 151.5 | - | -
COc1ccc(-c2c(-c3cc(OC)cc(OC)c3)n(C)c3ccc(-c4cccc5[nH]ccc45)cc23)cc1 | - | - | 121 | - | .
CC(C)=CCn1c2ccc(NC(=O)Nc3ccc(N(C)C)cc3)cc2c(=O)n1C | - | . | - | - | .
